Test results: the OligoGym collection
Note: reference of the scale not given here.

What follows are sequences tested against ERICH1 (assay: pooled miR-30 sensor sort-seq; sequence = guide strand). Details: shRNA.
TTAACTTAACAGAATGTCCATT showed a sensor-assay potency score (higher = more potent) of -0.597. For TTATTTTTGCTTATTGTGGTGC, the sensor-assay potency score (higher = more potent) was 0.19. With TTTTTTGTTAAAGAGGAGCTGT the sensor-assay potency score (higher = more potent) was 0.195. With TTTCATTGGTAATTGTATCATC the sensor-assay potency score (higher = more potent) was -0.447. Sequence TTCATTGCTGCTGTCCTCGGGC has a sensor-assay potency score (higher = more potent) of 0.0342. For TCTCTCAGTATCTTGCAGGAGC, the sensor-assay potency score (higher = more potent) was -0.55. TATTGTGGTGCCATCTGTGTGC showed a sensor-assay potency score (higher = more potent) of 0.019. TTTATTTTTGCTTATTGTGGTG was tested, and the sensor-assay potency score (higher = more potent) was -0.386.

What follows are sequences tested against ERMAP in the same assay as above. Details: shRNA.
TTCAACTTCAGTTCACTCCGGA was tested, and the sensor-assay potency score (higher = more potent) was 0.912. Sequence TTTACTCAGATTTCCAACTTGG has a sensor-assay potency score (higher = more potent) of 0.208. TATTGCAGTACAATGGTCTTGT gave a sensor-assay potency score (higher = more potent) of 0.896. Work on TCTCTCACTAGCACCGTCCTCC yielded a sensor-assay potency score (higher = more potent) of 0.0369. For TTTTGCTCTTCTTTGCTTCCAG, the sensor-assay potency score (higher = more potent) was 0.153. Sequence TTTCTTGACAGCTTTATGGAGT has a sensor-assay potency score (higher = more potent) of 0.273. Sequence TCAGACATCGGTAAGACCCTTG has a sensor-assay potency score (higher = more potent) of 0.421. With TAGTAAAGAAGAGTTCACCTTG the sensor-assay potency score (higher = more potent) was 0.291. With TTTGCTCTTCTTTGCTTCCAGA the sensor-assay potency score (higher = more potent) was -0.875. TAGTTCTGAACAAATGACTAGA showed a sensor-assay potency score (higher = more potent) of -0.0154. Sequence TTGTAGAAAGAGATGACTCCTG has a sensor-assay potency score (higher = more potent) of 0.279. TTACACATCTTTGGTCCTCAGA showed a sensor-assay potency score (higher = more potent) of -0.674.

What follows are sequences tested against ESPNL in the same assay as above. Details: shRNA.
TTTATTTAGCAAACACATGTTC showed a sensor-assay potency score (higher = more potent) of -0.167. TCCTCTTCTTCCATCCTCCAGG gave a sensor-assay potency score (higher = more potent) of -1.74. For TTATTTAGCAAACACATGTTCA, the sensor-assay potency score (higher = more potent) was -0.54. TTACATCTTCTTGAGTGTCCGT showed a sensor-assay potency score (higher = more potent) of 0.428. TGAGTCTGTGAGTACCTCCAGG showed a sensor-assay potency score (higher = more potent) of -0.966. TGCCACAACAGAACAGTCCCGC showed a sensor-assay potency score (higher = more potent) of 0.291. TAGCAAACACATGTTCAGCTTC gave a sensor-assay potency score (higher = more potent) of 0.322. For TTCAGCAGCAGGGACAGGCTGC, the sensor-assay potency score (higher = more potent) was -0.751. For TGCACCAAGAACTTGACGCAGT, the sensor-assay potency score (higher = more potent) was -1.02. TACATCTTCTTGAGTGTCCGTC gave a sensor-assay potency score (higher = more potent) of 0.148. TTTTACATCTTCTTGAGTGTCC was tested, and the sensor-assay potency score (higher = more potent) was 0.799. TCGGTGAATGTGACCAGCCAGA was tested, and the sensor-assay potency score (higher = more potent) was -1.22.

What follows are sequences tested against ESR2 in the same assay as above. Details: shRNA.
With TTACAGGTAAGGTGTGTTCTAG the sensor-assay potency score (higher = more potent) was -0.694. In the case of TAATTCATCACAGCAGGGCTAT, the sensor-assay potency score (higher = more potent) is reported as -0.611. In the case of TTGAGCGCCACATCAGCCCCAT, the sensor-assay potency score (higher = more potent) is reported as -0.177. TTTAACTCTCGAAACCTTGAAG gave a sensor-assay potency score (higher = more potent) of -0.511. TACAGATGTGATAACTGGCGAT showed a sensor-assay potency score (higher = more potent) of -0.498. Work on TTCCTTTTCAGTGTCTCTCTGT yielded a sensor-assay potency score (higher = more potent) of 0.263. TCCAAGTTAGTGACATTGCTGG gave a sensor-assay potency score (higher = more potent) of 0.101. With ATCATGTGTACCAACTCCTTGT the sensor-assay potency score (higher = more potent) was -0.273.
